IL1B secr inh: inhibitors of inflammasome signaling (IL-1 beta secretion) | 360,000 tested, 4.7% active | activity change, % at 57.5 µM | THP-1 LPS/ATP IL-1B secretion, AlphaLISA, 16 h; active compounds read low; in the data active = activity change below about -50%; inconclusive = mostly about -30% to -49%; note: % is set by controls: 0 for no effect and ±100 for the full control effect
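Secreted IL-1B measured by AlphaLISA bead assay after 16 h compound exposure of THP-1 cells; compounds (final up to 57.5 uM) added 1 h before LPS (250 ng/mL) and ATP (1.25 mM) stimulation; lower signal means less secretion.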
DT40 TDP1 CPT: growth inhibition of DT40 Tdp1-/-;hTDP1 cells with camptothecin (screen for TDP1 inhibitors). AID 686979. 420,000 tested, 12% active. Potency, µM (titrated, usually from 46.2 µM), without a hit: at the highest dose activity change, negative = growth inhibition, most hits filed as inhibitors. chicken DT40 Tdp1-/-;hTDP1 cells + 20 nM CPT, ATP luminescence, 48 h; note: potency is the fitted concentration of half-maximal effect; % is set by controls: 0 for no effect and ±100 for the full control effect; nearly all actives have a fitted effect of over 55% in size
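Chicken DT40 Tdp1-/- cells stably complemented with human TDP1 were seeded at 400 cells/well in medium containing 20 nM camptothecin, exposed to pin-transferred compounds, and grown at 37 °C for at least 48 hr. Viability was read as ATP luminescence.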
SW480 rerep: inducers of DNA re-replication in SW480 colon cancer cells. Potency, µM (top dose mostly 46.1 µM), for inactives: at the top dose re-replication activation, hits mostly activators. AID 624297. SW480 DNA re-replication, Hoechst DNA content imaging, 48 h. 340,000 tested, 1.8% active; note: potency is the fitted concentration of half-maximal effect; % of control where 0% means no effect; nearly all actives have a fitted effect of over 55% in size
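Per well, 250 cells were exposed to pinned compound for 48 hr. Nuclear DNA was visualised with Hoechst (40 min, 37 C) and total object intensity recorded by fluorescence scanning.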
Chronic BCR inh: inhibitors of chronic active B-cell receptor signaling | ABC-DLBCL IkBa-CBG/CBR reporter, luminescence ratio, 4 h | 340,000 tested, 0.05% active | Potency, µM (doses to about 46.1 µM), inactives show top-dose activity change, negative = inhibition, actives largely listed as inhibitors | AID 493014; active = well fitted inhibition curve with a large enough effect in the signal ratio, with a control signal flat, not every such curve was filed as active; inconclusive = small, poorly fitted or top-dose-only effect, or effect the other way, or a change in a side signal; the % refers to the signal ratio;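 note: potency is the fitted concentration of half-maximal effect; plate controls were basal doxycycline-induced cells for no effect and cells given 10 µM MG132 for full effect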
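TMD8 ABC-DLBCL cells carrying doxycycline-inducible green luciferase fused to IkappaBalpha plus unfused red luciferase were exposed to compounds (up to 46 uM) for 4 hrs at 37C. Activity came from the overlap-corrected green/red luminescence ratio.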
MCF10A rereplic: DNA re-replication induction in MCF 10a cells; MCF 10A DNA re-replication, Hoechst nuclear intensity, 48 h; Potency, µM (top dose mostly 46.1 µM), inactives show at the highest dose activity, positive = re-replication, hits mostly activators; 350,000 tested, 2.9% active; AID 624296; note: potency is the fitted concentration of half-maximal effect; % of control where 0% means no effect; nearly all actives have a fitted effect of over 50% in size
TDP1 cell noCPT: qHTS for Inhibitors of human tyrosyl-DNA phosphodiesterase 1 (TDP1): qHTS in cells in absence of CPT; DT40 Tdp1-/- hTDP1 cells, no CPT, ATP luminescence, 48 h; Potency, µM (titrated, usually from 46.2 µM), for the others: top-dose activity change, negative = growth inhibition, usual class: inhibitors; 420,000 tested, 15% active; note: potency is the fitted concentration of half-maximal effect; % is set by controls: 0 for no effect and ±100 for the full control effect; nearly all actives have a fitted effect of over 55% in size
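Cells were dispensed at 400 per well, compounds added by pin tool, plates incubated ≥48 hr at 37 °C, then CellTiter-Glo added for 30 min at room temperature before luminescence reading. Line: DT40 Tdp1-/- complemented with hTDP1; camptothecin omitted.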
Numbers without * were called inactive; ? = inconclusive; / = no result shown; [ ] = another dose, or the depositor's remark. An excerpt weighted towards active compounds, which were near 19% of everything screened. Unless noted, calls come from the whole dose curve; as a rule, active = well fitted curve in the direction sought with a large enough effect; inconclusive = small, poorly fitted or top-dose-only effect, or another doubt; inactive = no such curve, though single readings can be large; an effect the other way counts as inactive or inconclusive.

SMILES	IL1B secr inh	DT40 TDP1 CPT	SW480 rerep	Chronic BCR inh	MCF10A rereplic	TDP1 cell noCPT
O=C(NCc1cccc(F)c1)c1cccc(OC2CCN(C(=O)C3CC3)CC2)c1	0.0	?	3.1%	-5.0%	5.3%	18.4µM*
Cc1cc(C)c2c(N)c(C(=O)c3ccc(Br)cc3)oc2n1	4.5	?	2.59µM*	8.7%	23.1µM*	?
CCC(=O)/C=C1/Sc2ccccc2N1CC	-1.8	?	3.2%	?	?	?
Clc1ccccc1CNc1nc2ccccc2c2nc(-c3cccnc3)nn12	/	-19.9%	/	/	/	-4.3%
COc1cc(OC)cc(C(=O)NNC(=O)C2CCC2)c1	-2.8	-10.2%	/	/	/	-25.1%
Cc1ccc(S(=O)(=O)c2c(N)n(Cc3ccco3)c3nc4ccccc4nc23)cc1	-7.4	?	?	?	?	18.4µM*
COc1ccc(C2/C=C\CC(OCc3ccccc3)CC(=O)N2Cc2cccc(F)c2)cc1 (centres undefined)	-18.3	18.4µM*	?	-0.3%	?	20.6µM*
COc1ccc(-c2nn(Cc3ccccc3)cc2C(=O)N2CCN(c3ccccn3)CC2)cc1OC	-12.7	-2.7%	-4.0%	?	1.8%	-19.7%
CCOc1ccc(NC(=O)c2cnc(N3CCCCC3)c3ccccc23)cc1	/	20.6µM*	/	/	/	13µM*
Oc1ccc(-c2nc(-c3ccc(O)c(O)c3)cs2)cc1	0.0	8.2µM*	1.46µM*	?	?	8.2µM*
CCOc1ccccc1/C=C(/NC(=O)c1ccccc1)C(=O)N1CCCCC1	?	?	15.6%	-10.7%	12.7%	?
COc1ccc(Cc2c(C)nc(N)nc2Cl)cc1	0.0	?	16.9%	-23.8%	?	-8.0%
C/C(=N/NC(=O)c1cccc(C)c1)c1c(O)cc(C)oc1=O	-8.2	?	-4.7%	?	4.6%	23.1µM*
Cc1c(-c2cccc(Cl)c2)nc2ccccc2c1C(=O)OCC(=O)Nc1ccc2c(c1)OCO2	-59.1*	?	2.5%	?	14.2%	?
O=c1c2cc(Cl)ccc2[nH]c(=S)n1Cc1ccco1	39.7	?	?	?	20.6%	?
Fc1ccc(-c2nnc3ccc(N4CCc5ccccc5C4)nn23)cc1	-89.3*	9.2µM*	-6.0%	?	4.0%	8.2µM*
C[C@@H](NC(=O)c1nc[nH]c1C(=O)NCc1ccccc1)c1ccccc1	-12.6	?	-3.5%	-0.3%	5.8%	?
CCOc1cc2c(cc1OCC)C(c1ccccc1)N(c1ccc(C(=O)O)cc1)C(=O)C2 (centres undefined)	-1.8	-9.5%	-0.5%	?	-4.6%	-6.7%
Cc1[nH]c2ccccc2c1/C=C/c1c[nH]c2ccccc12	/	?	/	/	/	11.2µM*
COc1ccc(CN2C(=O)c3ccccc3C2c2nnnn2-c2c(C)cccc2C)cc1OC (centres undefined)	-12.4	?	/	/	/	?
O=C(C[n+]1ccccc1)Nc1cc(C(F)(F)F)ccc1Cl	-9.0	9.0%	-0.1%	-2.1%	-0.1%	-27.7%
COc1ccc([C@H]2/C=C\CN(S(C)(=O)=O)[C@@H](C)C(=O)N2Cc2ccc(F)cc2)cc1	25.4	-29.3%	-1.7%	/	-12.6%	-11.4%
Cc1ccc(NC2=NC3(CCCC3)N=C(N)N2)c(C)c1	-2.9	2.91µM*	?	-0.5%	29.0%	3.66µM*
CCOC(=O)/C(=N/Nc1ccc(OC)cc1)N1CCCc2ccccc21	-53.0*	-24.7%	-0.2%[9.22 µM]	?	14.0%	?
CCN(CC)c1ccc(/C=C(\C#N)C(=O)c2ccc(Br)cc2)cc1	?	?	?	-0.9%	13µM*	?
SMILES	IL1B secr inh	DT40 TDP1 CPT	SW480 rerep	Chronic BCR inh	MCF10A rereplic	TDP1 cell noCPT
COc1ccc([C@H]2/C=C\CN(C(=O)C3CC3)[C@@H](C)C(=O)N2Cc2ccc(F)cc2)cc1	22.6	23.1µM*	-1.5%	/	-3.6%	11.6µM*
COc1cccc(OCCNC(=O)CSc2ccc(C(F)(F)F)cc2[N+](=O)[O-])c1	26.1	14.6µM*	1.0%	-10.5%	?	14.6µM*
COc1ccc(C(=O)N/C(=C\c2ccc3c(c2)OCO3)C(=O)N2CCOCC2)cc1	11.1	-17.1%	-13.1%	3.6%	1.5%	-14.3%
COc1ccc(S(=O)(=O)N2CCOCC2)cc1NC(=O)Cc1ccccc1Cl	19.9	10.3%	-6.1%	0.2%	-8.2%	-12.8%
Cc1cc(-c2ccc(C)c(S(=O)(=O)N3CCN(c4ccc(F)cc4)CC3)c2)on1	-7.7	-30.0%	?	-1.0%	17.9%	?
CCN(CC)S(=O)(=O)c1cc(C)c(C)cc1OCC(=O)NC1CCCC1	-3.8	14.6µM*	?	-10.7%	9.6%	20.6µM*
Cc1ccc2c(c1)c1c(n2CC(O)CN2CCOCC2)CCCC1 (centres undefined)	/	/	/	1.4%	/	/
CCOC(=O)/C(=C/C=C1\Sc2ccccc2N1CC)C(C)=O	-69.3*	20.6µM*	10.7%	2.9%	16.7%	20.6µM*
Cc1ccc(NC(=O)C2(C)Cc3ccccc3C(=O)O2)c(C)c1 (centres undefined)	/	-13.6%	/	/	/	?
COc1ccc(C)cc1CN(C)c1ccc(S(=O)(=O)N2CCN(C)CC2)cn1	-5.9	?	?	6.7%	?	?
Cc1nn(C)c(C)c1/C=N/NC(=O)c1csc2ccccc12	0.0	-17.9%	-5.8%[9.22 µM]	?	-17.9%	-19.6%
COC(=O)CCc1sc(Nc2ccccc2)nc1-c1ccc(OC)cc1	-21.5	?	1.0%	?	?	16.4µM*
O=[N+]([O-])c1ccccc1S(=O)(=O)Nc1cccnc1	14.1	-18.0%	1.7%	-0.7%	-2.8%	-20.4%
COc1cccc(CNC(=O)CSc2ncc3c(n2)-c2cc(Cl)ccc2N(C)S3(=O)=O)c1	/	20.6µM*	/	/	/	?
CCO[C@H]1OC(C(=O)N2CCCCCCC2)=C[C@@H](C2CCCCC2)[C@@H]1CCCO	-23.2	25.9µM*	-65.4%[9.22 µM]	28.3%	46.8%	13µM*
Cc1ccccc1-c1cccc(CN2CCc3nnc(C(NS(C)(=O)=O)C(C)C)n3CC2)c1 (centres undefined)	/	-9.0%[9.04 µM]	/	/	/	?
